Data from ChEMBL document CHEMBL4296182, “CO-ADD screening of NIH NCI Diversity Set V”.
For part of these data: Potency and affinity values are given separately.

Tests used:
Staphylococcus aureus = experiment: Antibacterial activity against Staphylococcus aureus MRSA ATCC 43300 (CO-ADD:GP_020); MIC in CAMBH media using NBS plates, by Resazurin F(560/590); type: functional; conditions: Concentration 20 uM, ASSAY_TEST Inhibition of Bacterial Growth, detection method Resazurin, Fluorescence (ex560/em590), MEDIA CAMHB, plate type 384well, CORNING #3640, time 18 hr
Acinetobacter baumannii = experiment: Antibacterial activity against Acinetobacter baumannii ATCC 19606 (CO-ADD:GN_034); MIC in CAMBH media using NBS plates, by Resazurin F(560/590); type: functional; conditions: Concentration 20 uM, ASSAY_TEST Inhibition of Bacterial Growth, detection method Resazurin, Fluorescence (ex560/em590), MEDIA CAMHB, plate type 384well, CORNING #3640, time 18 hr
Escherichia coli = experiment: Antibacterial activity against Escherichia coli ATCC 25922 (CO-ADD:GN_001); MIC in CAMBH media using NBS plates, by Resazurin F(560/590); type: functional; conditions: Concentration 20 uM, ASSAY_TEST Inhibition of Bacterial Growth, detection method Resazurin, Fluorescence (ex560/em590), MEDIA CAMHB, plate type 384well, CORNING #3640, time 18 hr
Klebsiella pneumoniae = conditions: Concentration 20 uM; ASSAY_TEST Inhibition of Bacterial Growth; detection method Absorption (OD600); MEDIA CAMHB; plate type 384well; NBS; CORNING #3640; time 18 hr
Candida albicans = conditions: 20 µM
Cryptococcus neoformans = conditions: Concentration 20 uM; ASSAY_TEST Inhibition of Fungal Growth; detection method Resazurin; Absorption (OD600-OD570); plate type 384well; NBS; CORNING #3640

Structure (SMILES)	Inhibition (Staphylococcus aureus) [%]	Inhibition (Acinetobacter baumannii) [%]	Inhibition (Escherichia coli) [%]	Inhibition (Klebsiella pneumoniae) [%]	Inhibition (Candida albicans) [%]	Inhibition (Cryptococcus neoformans) [%]
CN(CCC#N)c1ccc(/C=C(\C#N)c2cccc(C(F)(F)F)c2)cc1	-1.81	5.38	-0.01	0.85	3.04	-3.8
Cc1ccc(N2CCN(CC(O)COc3cccc(C)c3)CC2)cc1 (stereo unspecified)	10.15	-11.82	15.19	10.88	-0.24	-16.06
N=C(N)NC(=S)Nc1ccc(Cl)cc1	29.08	3.91	19.57	9.15	20	-7.26
CCOC(=O)Nc1csnn1	13.65	-5.72	13.49	14.72	5.16	-5.84
Cc1nnsc1C(=O)NCc1c(F)cccc1Cl	-1.87	-1.01	-7.07	6.44	-0.57	-9.18
Cn1c(=O)c2c(ncn2CCOC(=O)C(C)(C)Oc2ccc(Cl)cc2)n(C)c1=O [THEOFIBRATE]	-5.55	-11.51	14.7	11.96	0.53	-5.77
Cc1nc(NC(=N)N(C)C)nc(O)c1C	4.99	-6.08	5.79	6.63	0.54	-10.51
c1ccc(-c2nnc3nc(N4CCCCC4)nc(N4CCCCC4)n23)cc1	-3.53	-1.96	14.28	1.6	1.09	-15.11
O=c1[nH]c(=S)c2ncn(-c3ccccc3)c2[nH]1	-3.01	-10.26	3.12	1.95	9.78	-2.67
C[C@@]1(c2ccccc2)O[C@@H]2C[C@H]3[C@@H]4CCC5=CC(=O)C=C[C@]5(C)[C@@]4(F)[C@@H](O)C[C@]3(C)[C@]2(C(=O)CO)O1 [AMCINAFIDE]	5.72	-8.64	8.97	3.86	4.92	-9.65
Oc1ccc2c(ccc3[nH]cnc32)c1	7.97	-12.34	17.76	18.56	-0.43	-9.86
Cc1nc2c(O)cccc2cc1CO	12.47	-18.52	6.1	7.86	-0.94	-5.84
Nc1ccn(C2OC(CCl)C(O)C2O)c(=O)n1 (stereo unspecified)	16.82	-8.52	10.09	13.7	0.99	-4.88
N=C1OC(c2ccccc2)C(O)=C1O (stereo unspecified)	0.33	-10.5	6.34	8.48	7.04	-2.61
NS(=O)(=O)c1cc2c(cc1Cl)NC(CC1CCCC1)NS2(=O)=O (stereo unspecified) [CYCLOPENTHIAZIDE]	1.39	8.9	-12.38	7.07	3.92	5.84
O=C(Nc1ccsn1)c1ccc(Cl)cc1Cl	2.74	-9.67	7.73	13.89	3.31	7.18
COc1ccc([N+](=O)[O-])cc1NS(=O)(=O)c1ccc(C)cc1	7.11	4.99	7.35	9.82	5.66	-6.48
CCN1CCCCC(=N\O)/C(=N/O)CCCC1	-0.99	-8.24	1.26	23.74	-0.06	-7.99
Cc1ccc(C)c(N2CCN(c3ccncc3N)CC2)c1	-5.41	-5.32	7.02	8.69	3.75	-6.74
N#C/C(=C\c1cc(O)c(O)c(O)c1)C(N)=O	-3.49	6.06	5.21	9.86	5.49	-11.36
O=[N+]([O-])/C=C/c1cc2ccccc2[nH]1	0.82	-9.9	9.79	7.79	46.8	-1.09
